Vif-A3F inh = qHTS for Inhibitors of Vif-A3F Interactions: qHTS | HeLa A3F-eYFP + Vif (tagged APOBEC3F with the HIV-1 protein that degrades it), YFP fluorescence increase | Potency, µM (highest dose often 46.1 µM), for the others: at the top dose activity, negative = active | 390,000 tested, 0.2% active; note: potency is the fitted concentration of half-maximal effect; % of control where 0% means no effect; nearly all actives have a fitted effect of over 65% in size
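HeLa cells stably expressing A3F-eYFP plus Vif, plated and incubated overnight at 37 deg C, then exposed to compounds overnight at 37 deg C. Blocked degradation read as raised yellow fluorescence (Ex 488/Em 500-530).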
pAkt inh = HTS Assay for Inhibitors of Akt Phophorylation: Primary Screen; Neuro2A IGF-stimulated pAkt S473 HTRF, 20 min; stronger effect = lower value; activity change, % for hits at 50 µM; 360,000 tested, 0.32% active; AID 651550, 2012; in the data active = activity change below about -80%; inconclusive = mostly about -51% to -80%; note: % is set by controls: 0 for no effect and ±100 for the full control effect
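Neuro2A cells in DMEM with 0.5% FBS, overnight at 37 deg C, given compound at single 50 µM final, then IGF (6 nM final) for 20 min at 37 deg C. Lysed; phospho-Akt Ser473 by HTRF after 24 h, 665/615 ratio.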
Glioma ERSR ind = qHTS for Inducers of the Endoplasmic Reticulum Stress Response (ERSR) in Human Glioma: qHTS; U87-MG GRP78 promoter luciferase reporter, 16 h; Potency, µM, without a hit: top-dose activation, hits mostly activators; 420,000 tested, 0.02% active; AID 602332, 2012; note: potency is the fitted concentration of half-maximal effect; series mostly up to about 76 µM; % of control where 0% means no effect; nearly all actives have a fitted effect of over 35% in size
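ERSR induction read as luciferase luminescence (Bright-Glo, 10 min at room temperature) in stably transfected human U87-MG glioma cells exposed to compounds for 16 h, using GRP78 as sensor.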
Vif-A3G inh = qHTS for Inhibitors of Vif-A3G Interactions: qHTS; DNA dC->dU-editing enzyme APOBEC-3G (Homo sapiens), Q9HC16; HeLa A3G-eYFP + Vif (tagged APOBEC3G with the HIV-1 protein that degrades it), YFP fluorescence, overnight; Potency, µM (top dose mostly 46.1 µM), for inactives: at the highest dose activity, negative = active, actives largely listed as inhibitors; 410,000 tested, 0.076% active; AID 602310, 2012; note: potency is the fitted concentration of half-maximal effect; % is set by controls: 0 for no effect and ±100 for the full control effect; nearly all actives have a fitted effect of over 60% in size
Target sequence (Q9HC16 whole entry, looked up): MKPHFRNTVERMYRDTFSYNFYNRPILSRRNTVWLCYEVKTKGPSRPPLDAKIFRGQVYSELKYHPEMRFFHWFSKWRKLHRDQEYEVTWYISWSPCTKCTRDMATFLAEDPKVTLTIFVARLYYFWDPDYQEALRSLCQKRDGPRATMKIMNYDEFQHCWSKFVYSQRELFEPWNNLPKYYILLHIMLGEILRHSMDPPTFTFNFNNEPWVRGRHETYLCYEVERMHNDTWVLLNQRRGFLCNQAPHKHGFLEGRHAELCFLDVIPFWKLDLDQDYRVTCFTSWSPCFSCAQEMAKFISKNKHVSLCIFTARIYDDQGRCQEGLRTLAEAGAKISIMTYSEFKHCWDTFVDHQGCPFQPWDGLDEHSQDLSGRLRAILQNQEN
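Read-out is eYFP fluorescence (Ex 488/Em 500-530) from Vif-expressing HeLa A3G-eYFP cells; more signal means A3G escaped Vif-mediated degradation. Cells plated overnight, compound pinned in, incubated overnight at 37 deg C.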
PINK1 expr mod = A Quantitative High throughput Screen to Identify Chemical Modulators of PINK1 Expression | PINK1 immunofluorescence, high-content cytometry, 24 h | Potency, µM (highest dose often 76.6 µM), for inactives: at the top dose activation (PINK1 increase), usual class: activators | 410,000 tested, 0.2% active; active = well fitted activation curve with a large enough effect; inconclusive = small, poorly fitted or top-dose-only effect; cell line not stated here; note: potency is the fitted concentration of half-maximal effect; % of control where 0% means no effect; nearly all actives have a fitted effect of over 65% in size
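Readout is PINK1 immunofluorescence, quantified alongside mitochondrial, cell and nuclear markers by laser-scanning microplate cytometry. Cells from a stable line were exposed to compound titrations (5 concentrations) for 24 hours, with CCCP controls.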
LDHA block = qHTS assay for inhibitors of human lactate dehydrogenase. L-lactate dehydrogenase A chain (Homo sapiens), P00338. purified LDHA, NADH/diaphorase-resazurin fluorescence; stronger effect = lower value. activity change, % (values are at about 110 or 230 µM). 480,000 tested, 0.15% active. AID 1347041, 2019; in the data active = activity change below about -30%; inconclusive = mostly about -25% to -30%;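 note: plate controls were DMSO wells for no effect and wells without enzyme for full effect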
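LDH5 2 nM; NADH 0.06 mM, pyruvate 0.2 mM; 200 mM Tris pH 7.4, EDTA, Tween-20; 5 min RT. Detection: diaphorase 0.133 mg/mL + resazurin 37 µM, fluorescence ex540/em590 at 0 and 20 min; normalized to enzyme-free and DMSO wells.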
* = called active by the depositor; i = inactive; ? = inconclusive; nt = no result given; [ ] = remark or other dose. Sampled rows, rich in hits. Any-hit rate of the full collection: about 0.74%. Unless noted, calls come from the whole dose curve; as a rule, active = well fitted curve in the direction sought with a large enough effect; inconclusive = small, poorly fitted or top-dose-only effect, or another doubt; inactive = no such curve, though single readings can be large; an effect the other way counts as inactive or inconclusive.

SMILES	Vif-A3F inh	pAkt inh	Glioma ERSR ind	Vif-A3G inh	PINK1 expr mod	LDHA block
Brc1ccc(C2=Nn3c(nnc3-c3cnccn3)SC2)cc1	nt	nt	nt	nt	nt	-0.5
O=C(Nc1ccc(N2CCOCC2)c(S(=O)(=O)Nc2ccccc2Cl)c1)c1ccccc1	-6.3%	i	-0.7%	-1.3%	0.6%	-3.1
CCn1c(SCC(=O)NCc2ccc3c(c2)OCO3)nnc1-c1cccs1	0.1%	-96.0%*	3.6%	-1.4%	2.8%[38.3 µM]	-2.6
N#C/C(=C/c1cc(Cl)ccc1OCc1cccnc1)c1ccc(C(F)(F)F)cn1	nt	nt	nt	nt	nt	5.7
Cc1ccc(NC(=O)CNCCCN2CCOCC2)cc1S(=O)(=O)N1CCCCC1	-0.8%	i	-1.5%	0.9%	-1.7%	-33.0*
O=C(NC(=S)N1CCCCCC1)c1ccccc1	-3.6%	i	-2.5%	-1.8%	-1.3%	-2.3
O=C(Nc1ccccc1)N1CCC(c2nc(-c3ccc(S(=O)(=O)N4CCOCC4)cc3)no2)CC1	-1.4%	i	-1.8%	?	12.6µM*	-5.1
CCCCC/C(CCCCCCC/C(CCCCC)=N/NC(N)=O)=N/NC(N)=O	nt	nt	nt	nt	nt	-1.1
Fc1ccc(C2Cc3ccccc3N2)cc1 (stereo not drawn)	nt	nt	nt	nt	nt	12.4
COc1cc(/C=C(/C#N)c2nc3ccccc3[nH]2)ccc1OCC(=O)Nc1ccccc1C	-19.3%	i	-2.0%	-12.3%	10.6%	-0.2
CC(C)CC[n+]1ccccc1/C=C/c1ccc(N(C)C)cc1	7.94µM*	i	-11.0%	10µM*	31.6µM*	-8.6
O=C(Nc1ccccc1)Nc1nnc(CSCc2ccccc2Cl)s1	-15.1%	i	4.6%	3.6%	?	-0.4
CCCCc1cc(=O)oc2cc(C)cc(OC(C)C(=O)NCCCO)c12 (stereo not drawn)	nt	nt	nt	nt	nt	18.0
O=C(CCCc1cccs1)NC1CC1	nt	nt	nt	nt	nt	-4.9
CCCN1CCc2c(sc(NC(=O)c3ccc(S(=O)(=O)N4CCN(C(=O)OCC)CC4)cc3)c2C(N)=O)C1	10µM*	i	-13.6%	?	-0.1%	-4.3
CCOC(=O)C1C(=O)NC(N2CCN(Cc3ccccc3)CC2)=NC1c1ccccc1 (stereo not drawn)	0.4%	-86.6%*	-4.7%	0.9%	4.2%[38.3 µM]	-14.2
O=C(C[n+]1cc(Br)cc2ccccc21)c1ccc(Cl)cc1	?	i	8.3%	-23.6%	14.1µM*	-6.5
Cc1ccc(C(=O)NC(NC(=S)Nc2ccc(S(N)(=O)=O)cc2)C(Cl)(Cl)Cl)cc1 (stereo not drawn)	-2.9%	i	-7.1%	-7.6%	?	-34.5*
O=C1c2ccsc2SCCN1Cc1c(Cl)cccc1Cl	5.2%	i	0.5%	-10.8%	-0.3%	-8.4
COc1ccc(N2C(=O)C(Cl)=C(N(CCO)Cc3ccccc3)C2=O)cc1	4.3%	-111.6%*	-4.4%	-2.5%	-0.2%	-3.0
CCCn1c(C2CCCN2c2nc(-c3cccc(Br)c3)cs2)nc2ccccc21 (stereo not drawn)	10µM*	i	-3.3%	-3.4%	11.3%	0.5
CCc1ccc(C2=C(C)C(=NCC(=O)NCc3ccc(OC)cc3)NS2(=O)=O)cc1	nt	nt	nt	nt	nt	3.2
CSCCC(NS(=O)(=O)c1ccc(Cl)cc1)C(=O)OCc1cccc(Cl)c1 (stereo not drawn)	8.0%	i	-3.8%	0.7%	9.6%	-1.4
C[C@@H]1CN([C@H](C)CO)C(=O)CCCn2cc(nn2)CO[C@H]1CN(C)S(=O)(=O)c1ccc2ccccc2c1	-1.5%	i	-1.7%	-7.8%	0.1%	-34.2*
CCOc1ccccc1NC(=O)CSc1nc(N)c(C#N)cc1C#N	?	-96.3%*	-11.4%	-12.4%	9.7%	-6.2
SMILES	Vif-A3F inh	pAkt inh	Glioma ERSR ind	Vif-A3G inh	PINK1 expr mod	LDHA block
CCN(CC)C(=O)c1sc(NC(=O)Cc2ccccc2)c(C#N)c1C	nt	-115.2%*	-5.8%	-5.9%	1.0%	-3.8
Cc1cccc(NC(=O)CSc2nnc(C)c(=O)n2N)c1	0.6%	i	-1.0%	-4.2%	3.3%	-4.4
CC(C(=O)N(C)Cc1ccccc1)N1CCN(C/C=C/c2ccccc2)CC1 (stereo not drawn)	-3.2%	i	-3.4%	-1.3%	3.5%	-31.3*
COc1cc(C(CC(=O)c2ccccc2)C(C#N)C#N)cc(OC)c1OC (stereo not drawn)	nt	nt	nt	nt	nt	4.7
N#Cc1nc(Cc2cccc3ccccc23)oc1NCc1ccc(F)cc1	7.3%	-107.5%*	-8.2%	2.8%	16.1%	2.5
O=C(Nc1ccc(Cl)cc1)Nc1ccc(N2CCCC2)c(S(=O)(=O)Nc2ccccc2Cl)c1	-10.1%	i	-2.5%	-6.7%	2.82µM*	-5.3
Cc1c(NC(=O)NC(=O)c2ccc(F)cc2)c(=O)n(-c2ccccc2)n1C	-14.8%	i	-0.4%	0.1%	0.4%	-6.5
Cc1ccc(NC(=O)Cn2c(O)c(N=NC(=O)c3ccncc3)c3ccccc32)cc1	3.98µM*	i	-5.1%	0.5%	7.4%	-4.6
CC(Sc1nc(CN2CCOCC2)nc2ccccc12)C(=O)Nc1ccc(F)cc1F (stereo not drawn)	nt	nt	nt	nt	nt	-33.2*
Cc1cc(C)c(NC(=O)C2CCCN2CCO)c(C)c1 (stereo not drawn)	-0.4%	nt	1.4%	2.2%	nt	0.0
CC(C)c1nc2cc(NC3CCCCNC3=O)ccc2o1 (stereo not drawn)	nt	nt	nt	nt	nt	-6.1
COc1cccc(NC(=O)C(=O)c2c(C)n(C)c3ccccc23)c1	nt	nt	nt	nt	nt	-1.5
O=c1c2cc(F)ccc2sn1-c1ccccc1Cl	-11.4%	i	-1.4%	-12.4%	0.4%	-42.9*
O=c1c2ccccc2sn1-c1ccc(Cl)cc1	-26.0%	i	-4.4%	-9.7%	26.0%	-51.8*
COc1ccc(N2C(=O)C(Cl)=C(N3CCN(Cc4ccccc4)CC3)C2=O)cc1	-9.0%	i	-7.7%	1.8%	5.0%[38.3 µM]	0.9
COc1ccccc1C(C)NC(=O)Cc1n[nH]c(=O)c2ccccc12 (stereo not drawn)	nt	nt	nt	nt	nt	-8.4
Cn1c(/C=C/c2ccccc2)nc2ccccc2c1=O	3.8%	i	1.4%	-9.8%	1.7%	-0.1
Cc1cc(C(F)(F)F)n(-c2nc(C(=O)O)cs2)n1	-0.1%	i	-1.7%	4.5%	-0.9%	-6.1
COc1cccc(Cn2nc(SC)c(S(=O)(=O)c3ccccc3)c2N(C(C)=O)C(C)=O)c1	-0.9%	nt	-1.9%	-15.8%	3.6%	-4.7
CCc1ccc(C(=O)C2CC(=O)Nc3c2c(C)nn3-c2ccc(F)cc2F)s1 (stereo not drawn)	nt	nt	nt	nt	nt	3.7
O=C(Nc1ccc(F)cc1)Nc1ccc2snnc2c1	-5.2%	nt	-1.0%	-0.6%	31.6µM*	1.4
CCc1cc2c(=O)c(Oc3ccc(F)cc3)c(C(F)(F)F)oc2cc1OC(C)=O	nt	nt	nt	nt	nt	11.7
CN1C(=O)C(Cc2nc3ccccc3c(=O)n2C)c2cc(Br)ccc21 (stereo not drawn)	nt	nt	nt	nt	nt	12.8

Compound activity: PubChem, National Center for Advancing Translational Sciences (NCATS)
